# Publication PMC7819943, “Rice protein-binding microarrays: a tool to detect cis-acting elements near promoter regions in rice”
# Over roughly 39,000 sequences, “fluorescence intensity (a.u.)” has its median near 4,300; the highest 2% begin near 39,000. For the sample, the highest values were picked, then their nearest neighbours and some sequences at random.
# Molecular target: T1, OsSMF1 (Oryza sativa, UniProt Q6ZLB0 1-436)
# T1 sequence: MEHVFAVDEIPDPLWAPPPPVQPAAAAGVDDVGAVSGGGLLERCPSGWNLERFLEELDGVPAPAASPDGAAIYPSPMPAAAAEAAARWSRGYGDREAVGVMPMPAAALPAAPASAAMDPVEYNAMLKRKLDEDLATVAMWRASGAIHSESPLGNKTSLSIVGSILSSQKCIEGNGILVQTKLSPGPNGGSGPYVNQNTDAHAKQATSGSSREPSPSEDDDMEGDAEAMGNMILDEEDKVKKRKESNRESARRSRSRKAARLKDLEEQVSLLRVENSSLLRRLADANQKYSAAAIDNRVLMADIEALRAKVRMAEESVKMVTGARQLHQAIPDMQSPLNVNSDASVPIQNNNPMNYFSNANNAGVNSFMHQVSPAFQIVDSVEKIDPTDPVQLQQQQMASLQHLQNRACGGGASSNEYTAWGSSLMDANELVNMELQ
# Experiment: protein-binding microarray (RPBM); PBS, 2% BSA, 51.3 ng/ul salmon testes DNA, 50 uM zinc acetate, 200 nM TF, 25 C, 1 h; high values mean tight binding
# Conditions: protein: recombinant; tags: N-terminal polyhistidine and DsRed monomer fusion (pET32a); chain copies: 2; label: CyDye5-dUTP incorporated in the synthesized complementary strand; 3' TTTTT single-stranded linker to array surface; dsDNA, one strand shown
# In short: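 Transcription factors were made in E. coli BL21-CodonPlus as N-terminal fusions to a polyhistidine tag and DsRed, then purified on Ni–NTA. After primer extension with Cy5-dUTP and blocking with 2% BSA, a custom Agilent array was exposed for 1 h at 25 °C to 200 nM protein in PBS, 2% BSA, salmon testes DNA and 50 µM zinc acetate. Washed arrays were scanned on an Axon 4000B, and the binding signal is per-feature fluorescence intensity in arbitrary units.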
row,Sequence,binding signal
1,CACGTGTACAAGGGCAAAGCGCAACACCGACCCGAGTCCACGGAGTCACCTAGTGCAG,39300 fluorescence intensity (a.u.)
2,ACATCATGCCACATGCTTCCAAGAAGGATCCCATAGATGTCGGAGTCACCTAGTGCAG,4220 fluorescence intensity (a.u.)
3,TTATTTATAACTGATCTAATAGCCAATTCACACAATAATTCGGAGTCACCTAGTGCAG,13700 fluorescence intensity (a.u.)
4,ACGGCGACAGCGTGGAGCTCCACGACGGCAGCGACGTCGGCGGAGTCACCTAGTGCAG,3590 fluorescence intensity (a.u.)
5,CAATTCATCTATAACTAATTTAATAGTCAATTCATACAATCGGAGTCACCTAGTGCAG,44100 fluorescence intensity (a.u.)
6,GATTGATGAGGCCGCAAAGCCTGGCTGCCTGCCTGCTTCTCGGAGTCACCTAGTGCAG,54300 fluorescence intensity (a.u.)
7,TTCATATCATATACGTACACGTGGAATAATTTGTAATTATCGGAGTCACCTAGTGCAG,9010 fluorescence intensity (a.u.)
8,AGCATTTCCATCCACCACACGCGTACGTCCCCGTCACGCGCGGAGTCACCTAGTGCAG,7440 fluorescence intensity (a.u.)
9,CCGCCGCAGCCGCAGCCGGCCAAGCTGGGCGTCGGCGACACGGAGTCACCTAGTGCAG,39700 fluorescence intensity (a.u.)
10,AAATATAGAGATTTATTAACATAACAGCCTATCCACGTGGCGGAGTCACCTAGTGCAG,17200 fluorescence intensity (a.u.)
11,GGCTGCGGCGCTGTCCCTCCGTCTGCGTGATCCGACAACCCGGAGTCACCTAGTGCAG,3800 fluorescence intensity (a.u.)
12,GGAAATAGTAAATAGCTACTACCAAGCCATAAGCTTACTACGGAGTCACCTAGTGCAG,17900 fluorescence intensity (a.u.)
13,TTACGATCACCGAAAAGTGGTAGCGTACGTGTTGAGTGTGCGGAGTCACCTAGTGCAG,4140 fluorescence intensity (a.u.)
14,CCTGAAGTTCTAGATGTTGATTTTGTCATGATGATCTAATCGGAGTCACCTAGTGCAG,4580 fluorescence intensity (a.u.)
15,TTAGTGTCTGCATTGGATATGAGTCACGGGTTCTTGGTTACGGAGTCACCTAGTGCAG,12600 fluorescence intensity (a.u.)
16,AATCTCGGTGCTGAGTGGACATGAATGAATGATGGAATCTCGGAGTCACCTAGTGCAG,4150 fluorescence intensity (a.u.)
17,GAATAATTTATTAAATAATTTATAAATCCTGAAACGAAAACGGAGTCACCTAGTGCAG,3520 fluorescence intensity (a.u.)
18,TTGCCGTATCGGCTCGCCTGAAAGCGTGTCATTAGCATGACGGAGTCACCTAGTGCAG,3950 fluorescence intensity (a.u.)
19,AAAATGTGAATCTTTTGTATAGCCAGCTTCTTCTAAAACACGGAGTCACCTAGTGCAG,24900 fluorescence intensity (a.u.)
20,GTTTGCGAGGAATAGCGGGAACGATCCGCGCCACCACGAACGGAGTCACCTAGTGCAG,18000 fluorescence intensity (a.u.)
21,AGAAAAGAAAACGCGGCAATAAACAATGACACGGCCTGTCCGGAGTCACCTAGTGCAG,4200 fluorescence intensity (a.u.)
22,GGTTTTAGCTGACGTGGCGCCTACGTGACAGTGTTGACCCCGGAGTCACCTAGTGCAG,32700 fluorescence intensity (a.u.)

row,Sequence,binding signal
1,ATTGGATGCTGAATTGATGAGTACATACGTATACGTATACCGGAGTCACCTAGTGCAG,4160 fluorescence intensity (a.u.)
2,AAGCTTTGCATTTGGGCGCTGGGCATGTCAGCGTCCGGTTCGGAGTCACCTAGTGCAG,4440 fluorescence intensity (a.u.)
3,TGCCCACGCCGCGCCGCCGCCTCCTCCTCCTCCTCCTCCTCGGAGTCACCTAGTGCAG,46900 fluorescence intensity (a.u.)
4,ACCAGTGCGCCACTGCCAGCGCAGCACCCGCCCGGTTTAACGGAGTCACCTAGTGCAG,3240 fluorescence intensity (a.u.)
5,ATTCACTGGAGGTGGTGCATCAGCATCACCAAAGCTAGCACGGAGTCACCTAGTGCAG,3970 fluorescence intensity (a.u.)
6,TCAATCTGGCGGGGTTTATTTGTGACCCTCGATCGGTCAACGGAGTCACCTAGTGCAG,4060 fluorescence intensity (a.u.)
7,TATAAATTTGGACACATATATGAAACACATATATTGATCCCGGAGTCACCTAGTGCAG,30400 fluorescence intensity (a.u.)
8,ATGGTTAGCATTAATCACTAATCACGTCATCATTAGTGCTCGGAGTCACCTAGTGCAG,4040 fluorescence intensity (a.u.)
9,GTTTAGATGGTGGTTTTGGCTGACGTGTCACCTACGTGGCCGGAGTCACCTAGTGCAG,24200 fluorescence intensity (a.u.)
10,TGCAAGCAGCAAGCGTGTCACTACGTTTACATGACATGCACGGAGTCACCTAGTGCAG,47600 fluorescence intensity (a.u.)
11,GCAATTCACTCCAGTTCACTTTGCCAGCTTGTCTCTCTGACGGAGTCACCTAGTGCAG,3520 fluorescence intensity (a.u.)
12,ACACTACCAATAGCTGGTACTTATTCAGCACAATAAGCTACGGAGTCACCTAGTGCAG,46400 fluorescence intensity (a.u.)
13,CGGTGACGACCACCCCACCTCACGATCCAACGGCCAATACCGGAGTCACCTAGTGCAG,4080 fluorescence intensity (a.u.)
14,CCAGCATCGCCGGCAGATCCACGTCGAGCATCGCGGCAGGCGGAGTCACCTAGTGCAG,5190 fluorescence intensity (a.u.)
15,GTTTTGGCTGACGTGGCGCCTACGTGGTTTGTTTGACCTACGGAGTCACCTAGTGCAG,37300 fluorescence intensity (a.u.)
16,ACCTGTTGTACTTAGTTACGGCGACACGTTTGCATCAGGCCGGAGTCACCTAGTGCAG,6860 fluorescence intensity (a.u.)
17,GGTGTCGCGTCGCGTCTGCAGTAGAAATGGAAGCCTGGGGCGGAGTCACCTAGTGCAG,3230 fluorescence intensity (a.u.)
18,CAAACTTCTAACCTTTTCATCACATCAAAACTTTTCTATACGGAGTCACCTAGTGCAG,63600 fluorescence intensity (a.u.)
19,TGTTTGTCGTGACTTAGCTTAGTTGTTGCTGTTGTTGAGCCGGAGTCACCTAGTGCAG,3400 fluorescence intensity (a.u.)
20,AGTTCCTAATATTTCTCAATGTATATATGTACTCATTCCTCGGAGTCACCTAGTGCAG,3800 fluorescence intensity (a.u.)
21,GCTTGCTTTGTCACATGCAGTTTTACACCTTTTATTTCTCCGGAGTCACCTAGTGCAG,6070 fluorescence intensity (a.u.)
